Records with an inconclusive call do not appear. Where a call stands in place of a potency, no number is given. Values without a mark were called inactive. Activity calls are given as the source filed them. The call rests on the fitted dose curve; in most records, active means well fitted cell-killing curve with a large enough effect; inconclusive means small, poorly fitted or top-dose-only effect, or effect the other way; inactive means flat fitted curve, though single readings scatter. Where a SMILES comes first, the peptide text is derived from it. [ ]: non-standard residue; d: D form. 2Abz = Nc1ccccc1C(=O)O

The first assay concerns SKOV3. Description: Primary qHTS to identify gynecologic anti-cancer compounds using libraries of approved drugs and bioactive compounds (AID 1345084). Further: nearly all actives have a fitted effect of over 55% in size. The settings on record: Gynecologic cancer cell panel viability, ATPlite luminescence, 48 h; series mostly up to 57.5 µM. The procedure, abridged:
(§1)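 Measured: luminescence after ATPlite addition (15 min, RT). Exposure: 48 h, 37 C, 5% CO2.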
Take `C/C1=C\C[C@H](O[C@@H]2O[C@H](CO)[C@@H](O)[C@H](O)[C@H]2O)/C(C)=C/[C@H]2OC(=O)[C@H](C)[C@@H]2CC1`: the Potency entry is “inactive”. As to `COC(=O)[C@H](CC1C=NC=N1)NCC12CC3CC(CC(C3)C1)C2` (stereo not given in full), the Potency entry was “inactive”. Take `CC(C)C1=CCC(C)(O)C(OC2OC(CO)C(O)C(O)C2O)C1` (stereo not given): the Potency entry is “inactive”.

Take `COc1cc(NC(=O)c2ccccn2)ccc1Cl`: the Potency entry was “inactive”.

Take `NCCOCCOCCNC(=O)Cc1ccc(Nc2nc(NCc3ccc(F)cc3)nc(NCC3CCCCC3)n2)cc1`: the Potency result was “inactive”. In the case of `CCC(NC(=O)CC(NC(=O)C(CO)NC(=O)C(CC)NC(=O)c1ccc[nH]1)c1ccccc1)C(=O)O` (stereo not given), the Potency entry was “inactive”. On the same count and under the same terms, the value for `C=C1C[C@]23C[C@H]1CC[C@H]2[C@@]12C=C[C@H](O)[C@@](C)(C(=O)O1)[C@H]2[C@@H]3C(=O)O` was “inactive”; that for `CC(C)CC(=O)OC[C@H]1O[C@@](COC(=O)CC(C)C)(O[C@H]2O[C@H](CO)[C@@H](O)[C@H](O)[C@H]2O)[C@@H](OC(=O)CC(C)C)[C@@H]1OC(=O)CC(C)C` was “inactive”. For the molecule `COc1cc(C2c3cc(O)c(OC)cc3CC(CO)C2CO)ccc1O` (stereo not given), the Potency result was “inactive”. `N#CCc1ccc(O)cc1O[C@@H]1O[C@H](CO)[C@@H](O)[C@H](O)[C@H]1O`: the Potency entry was “inactive”. Same read-out and setting: as for `C=C1C[C@@]23CC[C@@H]4[C@](C)(C(=O)O)CCC[C@@]4(C)C2=CC[C@H]1C3`, the entry is “inactive”; as for `C[C@@H]1O[C@@H](O[C@H]2[C@H](OC(C#N)c3ccc(O)cc3)O[C@H](CO)[C@@H](O)[C@@H]2O)[C@H](O)[C@H](O)[C@H]1O` (stereo not given in full), “inactive”.

Another assay has as its system Tov-21-G. The assay is described as above. To be noted: Gynecologic cancer cell panel viability, ATPlite luminescence, 48 h; series mostly up to 57.5 µM. The procedure, abridged: as §1
For `CC(=O)O[C@H](C[C@@H](C)[C@H]1C(=O)[C@H](O)[C@@]2(C)[C@@H]3CCC4C(C)(C)[C@@H](O[C@@H]5OC[C@H](O)[C@H](O)[C@H]5O)CC[C@@]45C[C@@]35CC[C@]12C)[C@@H]1OC1(C)C` (stereo not given in full), the Potency result is “inactive”. For the molecule `CC1OC(OC2C(C)OC(OC3C(OC(=O)/C=C/c4ccc(O)cc4)C(CO)OC(OC4(COC(=O)/C=C/c5ccc(O)cc5)OC(CO)C(O)C4O)C3OC3OCC(O)(CO)C3O)C(O)C2O)C(O)C(O)C1O` (stereo not given), the activity change, negative = cytotoxicity is 1.37% [at 11.6 µM]. For `CC(/C=C/[C@]1(O)[C@@]2(C)CO[C@@]1(C)C[C@@H](O)C2)=C\C(=O)O[C@@H]1O[C@H](CO)[C@@H](O)[C@H](O)[C@H]1O`, the Potency result was “inactive”. As to `C=C1C(=O)OC2CC(C)=C(C(C)CCCO[C@@H]3O[C@H](CO)[C@@H](O)[C@H](O)[C@H]3O)C(O)C12` (stereo not given in full), the Potency result was “inactive”.

Regarding `O=C(O[C@H]1[C@@H]2C[C@@H]3OC[C@@](O)([C@H]2[C@H](O[C@@H]2O[C@H](CO)[C@@H](O)[C@H](O)[C@H]2O)O3)[C@@H]1O)c1ccccc1`, the Potency result was “inactive”.

As to `CC(=O)c1c(C)cc(O)cc1O[C@@H]1O[C@H](CO)[C@@H](O)[C@H](O)[C@H]1O`, the Potency entry is “inactive”. Consider `CC1CCC(=O)CC(O)C(O)CC(=O)O1` (stereo not given), for which the Potency entry was “inactive”.

For `CC1(C)CC2C(O)C3=C(CC(C)(O)C2C1)C(=O)OC3O` (stereo not given), the Potency result was “inactive”. `CC[C@H](/C=C/[C@@H](C)[C@H]1CC[C@H]2[C@@H]3CC=C4C[C@@H](O)CC[C@]4(C)[C@H]3CC[C@]12C)C(C)C`: the activity change, negative = cytotoxicity is 16.8% [at 6.55 µM].

For the molecule `CC(=O)O[C@H]1[C@H](C)[C@@H](O)[C@H]2[C@@H]1C=C(C(=O)O)[C@H]1C[C@@H]3[C@H]([C@H]21)[C@H]1C(=O)O[C@@H]2CC[C@@]3(C)O[C@]1(O)[C@@H]2C`, the Potency entry is “inactive”. In the case of `CC(=O)OC(CSC1CCC(=O)OC(C)CCC(=O)C1)C(=O)O` (stereo not given), the Potency entry is “inactive”.

Consider `CC(/C=C/C1(O)C(C)CC(O)CC1(C)C)OC1OC(CO)C(O)C(O)C1O` (stereo not given), for which the Potency entry is “inactive”. Take `CC(=O)N[C@H]1CCN(c2ccc(C3=NOC(CN[S+](=O)([O-])C(C)C)C3)cc2F)C1` (stereo not given in full): the Potency result is “inactive”.

Regarding `CC1CCC2C(C)(C)C(O)CCC2(C)C12Cc1c(O)cc3c(c1O2)C(N)=NC3` (stereo not given), the Potency entry is “inactive”. `CNC(=O)Nc1ccc(OC)c(NC(=O)NC(=O)c2cc(F)c(F)cc2Cl)c1`: the Potency entry was “inactive”.

Take `CCCC(N[C@@H](C)C(=O)N1[C@H](C(=O)O)C[C@@H]2CCCC[C@@H]21)C(=O)OCC` (stereo not given in full): the Potency result was “inactive”. On to `C/C=C(\C)C(=O)O[C@@H](C)[C@H]1CC[C@]2(O)C3CCC4C[C@@H](OC5CC(OC)C(OC6CC(OC)C(OC7CC(OC)C(OC8OC(C)C(OC9OC(CO)C(O)C(O)C9O)C(OC)C8O)C(C)O7)C(C)O6)C(C)O5)CC[C@]4(C)C3[C@H](O)[C@@H](O)[C@]12C` (stereo not given in full), for which the activity change, negative = cytotoxicity was 13.7% [at 6.55 µM].

Turning to `CC1OC(O[C@H]2[C@@H](O)C[C@@]3(C)C([C@H](O)C[C@]4(C)C3CC=C3C5CC(C)(C)CC[C@]5(C(=O)OC5OC(CO)C(O)C(O)C5OC5OCC(OC6OCC(OC7OCC(O)C(O)C7O)C(O)C6O)C(OC6OCC(O)(CO)C6O)C5O)CC[C@]34C)[C@]2(C)CO)C(O)C(O)C1O` (stereo not given in full), the activity change, negative = cytotoxicity is -10.9% [at 6.55 µM]. Turning to `CCC(=O)N[C@@H]1Cc2ccccc2[C@H](c2ccccc2)C1`, the Potency entry is “inactive”. Regarding `CCC(C)C1NC(=O)C2CCCN2C(=O)C(C(C)C)NC(=O)c2ccccc2NC(=O)C(Cc2ccc(O)cc2)NC(=O)C(C)NC(=O)C(C(C)O)NC1=O` (stereo not given) (cyclo([2Abz]VPITAY); configuration not given here), the Potency result is “inactive”.

Consider `C=C1CCC2C(C)(C(=O)O)CC(O)CC2(C)C1CC/C(C)=C/C(=O)O` (stereo not given), for which the Potency result was “inactive”. In the case of `COc1cc([C@@H]2Oc3c(OC)cc(CCCO)cc3[C@@H]2CO[C@@H]2O[C@H](CO)[C@@H](O)[C@H](O)[C@H]2O)ccc1O`, the Potency entry was “inactive”. Same read-out and setting: as for `COc1cccc(-c2ccc([C@@H](Oc3cc(-c4ccc(C[C@H](N)C(=O)O)cc4)nc(N)n3)C(F)(F)F)cc2)c1`, the entry is “inactive”. Turning to `CCNC(=O)CCC/C=C\C[C@@H]1[C@@H](/C=C/C(O)CCc2ccccc2)[C@@H](O)C[C@@H]1O` (stereo not given in full), the Potency result was “inactive”. In the case of `Cc1[nH]cnc1C1CCN(c2nc3cccc4c3n2CCC4=O)CC1`, the Potency entry was “inactive”.

For `C=C(C)[C@@H](C)[C@H]1O[C@]23C[C@]4(CO2)C(CCC2[C@@]5(C)CC[C@H](O[C@@H]6OC[C@H](O)[C@H](O[C@@H]7O[C@H](CO)[C@@H](O)[C@H](O)[C@H]7O)[C@H]6O[C@@H]6O[C@@H](CO)[C@H](O)[C@H]6O)C(C)(C)C5CC[C@]24C)C3[C@@](C)(O)[C@@H]1OC(C)=O` (stereo not given in full), the activity change, negative = cytotoxicity is 0.172% [at 11.6 µM]. `C/C1=C\C[C@H](O[C@@H]2O[C@H](CO)[C@@H](O)[C@H](O)[C@H]2O)/C(C)=C/[C@H]2OC(=O)[C@H](C)[C@@H]2CC1`: the Potency entry was “inactive”. Same read-out and setting: the value for `COC(=O)[C@H](CC1C=NC=N1)NCC12CC3CC(CC(C3)C1)C2` (stereo not given in full) was “inactive”; that for `CC(C)C1=CCC(C)(O)C(OC2OC(CO)C(O)C(O)C2O)C1` (stereo not given) was “inactive”; that for `COc1cc(NC(=O)c2ccccn2)ccc1Cl` was “inactive”. As for `NCCOCCOCCNC(=O)Cc1ccc(Nc2nc(NCc3ccc(F)cc3)nc(NCC3CCCCC3)n2)cc1`, the Potency entry was “inactive”.

For `CCC(NC(=O)CC(NC(=O)C(CO)NC(=O)C(CC)NC(=O)c1ccc[nH]1)c1ccccc1)C(=O)O` (stereo not given), the Potency result was “inactive”. The same measure, in the same setting: the value for `C=C1C[C@]23C[C@H]1CC[C@H]2[C@@]12C=C[C@H](O)[C@@](C)(C(=O)O1)[C@H]2[C@@H]3C(=O)O` was “inactive”; that for `CC(C)CC(=O)OC[C@H]1O[C@@](COC(=O)CC(C)C)(O[C@H]2O[C@H](CO)[C@@H](O)[C@H](O)[C@H]2O)[C@@H](OC(=O)CC(C)C)[C@@H]1OC(=O)CC(C)C` was “inactive”. On to `COc1cc(C2c3cc(O)c(OC)cc3CC(CO)C2CO)ccc1O` (stereo not given), for which the Potency entry was “inactive”. `N#CCc1ccc(O)cc1O[C@@H]1O[C@H](CO)[C@@H](O)[C@H](O)[C@H]1O`: the Potency result was “inactive”.

Take `C=C1C[C@@]23CC[C@@H]4[C@](C)(C(=O)O)CCC[C@@]4(C)C2=CC[C@H]1C3`: the Potency entry was “inactive”.

Turning to `C[C@@H]1O[C@@H](O[C@H]2[C@H](OC(C#N)c3ccc(O)cc3)O[C@H](CO)[C@@H](O)[C@@H]2O)[C@H](O)[C@H](O)[C@H]1O` (stereo not given in full), the Potency entry was “inactive”.

The record behind these values is PubChem BioAssay (NCATS).
